{"source": "the antibiotic and cytotoxicity screens of Wong et al. (2023)", "note": "In all, about 39,000 compounds went through this assay and about 1,500 (3.8%) were called active. For the sample, actives were picked, then their nearest neighbours and some compounds at random.", "data": [{"tested_on": "HSkMC (human skeletal muscle cells)", "experiment": "cytotoxicity call (relative viability < 0.9)", "conditions": "10 µM", "values": [{"smiles": "C[C@@H]1CN([C@@H](C)CO)S(=O)(=O)c2ccc(C#CC3(O)CCCC3)cc2O[C@@H]1CN(C)C(=O)Nc1cccc(F)c1", "cytotoxicity call": "inactive"}, {"smiles": "C[C@@H]1CCCCO[C@H](CN(C)S(=O)(=O)c2cccs2)[C@H](C)CN([C@H](C)CO)C(=O)c2cc(NS(C)(=O)=O)ccc2O1", "cytotoxicity call": "inactive"}, {"smiles": "CC(C)NC(=O)N(C)C[C@@H]1Oc2ccc(NS(=O)(=O)c3cn(C)cn3)cc2C(=O)N([C@@H](C)CO)C[C@@H]1C", "cytotoxicity call": "inactive"}, {"smiles": "N=C1NC(=O)CS1", "cytotoxicity call": "inactive"}, {"smiles": "CCC(CCC(C)C1CCC2C3CC=C4CC(O)CCC4(C)C3CCC12C)C(C)C", "note": "(stereo not drawn) [beta-SITOSTEROL ]", "cytotoxicity call": "inactive"}, {"smiles": "CC1(C)C(=O)NCCN1C(=O)c1ccco1", "cytotoxicity call": "inactive"}, {"smiles": "C[C@@H]1CN([C@H](C)CO)C(=O)Cc2cc(NC(=O)Nc3ccccc3)ccc2O[C@H]1CN(C)Cc1ccc(Cl)c(Cl)c1", "cytotoxicity call": "active"}, {"smiles": "CC=C(C)C(=O)O[C@H]1[C@H](OC(C)=O)[C@]2(CO)[C@H](O)C[C@]3(C)C(=CC[C@@H]4[C@@]5(C)CC[C@H](O[C@@H]6O[C@H](C(=O)O)[C@@H](O[C@@H]7O[C@H](CO)[C@@H](O)[C@H](O)[C@H]7O)[C@H](O)[C@H]6O[C@@H]6O[C@H](CO)[C@@H](O)[C@H](O)[C@H]6O)[C@](C)(CO)[C@@H]5CC[C@]43C)[C@@H]2CC1(C)C", "cytotoxicity call": "active"}, {"smiles": "C[C@H](CO)N1C[C@H](C)[C@H](CN(C)CC2CCCCC2)OCCCC[C@H](C)Oc2ccc(NC(=O)Nc3cccc4ccccc34)cc2C1=O", "cytotoxicity call": "active"}, {"smiles": "C=C(C)C1CCC2(C)CCC3(C)C(CCC4C5(C)CCC(O)C(C)(C)C5CCC43C)C12", "note": "(stereo not given)", "cytotoxicity call": "inactive"}, {"smiles": "C[C@H]1CN([C@@H](C)CO)C(=O)c2cc(NC(=O)Nc3ccc4c(c3)OCO4)ccc2O[C@H]1CN(C)C(=O)Nc1cccc2ccccc12", "cytotoxicity call": "inactive"}, {"smiles": "C[C@@H]1CN([C@@H](C)CO)C(=O)c2cc(NC(=O)Nc3ccc(F)cc3)ccc2O[C@@H](C)CCCCO[C@@H]1CN(C)S(=O)(=O)c1ccccc1", "cytotoxicity call": "inactive"}, {"smiles": "COc1ccccc1CNC(=O)C[C@@H]1C[C@H]2c3cc(NC(=O)c4cccnc4)ccc3O[C@H]2[C@@H](CO)O1", "cytotoxicity call": "inactive"}, {"smiles": "CO[C@H]1CN(C)C(=O)c2ccc(NS(C)(=O)=O)cc2OC[C@@H](C)N(C(=O)C2CCCCC2)C[C@H]1C", "cytotoxicity call": "inactive"}, {"smiles": "CC(C)NC(=O)Nc1ccc2c(c1)CC(=O)N([C@@H](C)CO)C[C@H](C)[C@@H](CN(C)C(=O)NC1CCCCC1)O2", "cytotoxicity call": "inactive"}, {"smiles": "COc1ccc(S(=O)(=O)Nc2ccc3c(c2)C(=O)N([C@@H](C)CO)C[C@H](C)[C@H](CN(C)Cc2ccc(C(=O)O)cc2)OCCCC[C@H](C)O3)cc1", "cytotoxicity call": "inactive"}, {"smiles": "CC(C)(C)S(=O)N1Cc2cc(C(=O)NCc3ccc(Oc4ccccc4)cc3)nc(-c3cccc(C#CCC4CCCC4)c3)c2[C@@H]1CCO", "note": "(stereo not given in full)", "cytotoxicity call": "active"}, {"smiles": "O=C(c1ccccc1O)N1CCOCC1", "cytotoxicity call": "inactive"}, {"smiles": "COc1ccc(CN(C)C[C@@H]2OCCCC[C@@H](C)Oc3ccc(NC(=O)Nc4ccc(C(F)(F)F)cc4)cc3C(=O)N([C@@H](C)CO)C[C@@H]2C)cc1", "cytotoxicity call": "active"}, {"smiles": "COc1ccc2c3c(n(c2c1)C)[C@@H](CO)N(C[C@]13CN(Cc2cccc(c2)F)C1)C(=O)C1CCOCC1", "cytotoxicity call": "active"}, {"smiles": "O=C(Nc1ccc2ccccc2c1)c1ccc(Cl)cc1Cl", "cytotoxicity call": "inactive"}, {"smiles": "C[C@@H]1CCCCO[C@H](CN(C)Cc2ccc(Cl)c(Cl)c2)[C@@H](C)CN([C@@H](C)CO)C(=O)c2cc(NC(=O)NC3CCCCC3)ccc2O1", "cytotoxicity call": "active"}, {"smiles": "Cc1noc(C)c1NC(=O)Nc1ccc2c(c1)C(=O)N([C@H](C)CO)C[C@@H](C)[C@H](CN(C)Cc1ccc(C(=O)O)cc1)OCCCC[C@@H](C)O2", "cytotoxicity call": "inactive"}, {"smiles": "C[C@H](CO)N1C[C@H](C)[C@@H](CN(C)C(=O)NC2CCCCC2)Oc2ccc(NC(=O)CCN3CCOCC3)cc2C1=O", "cytotoxicity call": "inactive"}, {"smiles": "CNC[C@H]1OCCCC[C@@H](C)Oc2ccc(NC(=O)c3ccncc3)cc2C(=O)N([C@@H](C)CO)C[C@H]1C", "cytotoxicity call": "inactive"}, {"smiles": "Cc1noc(C)c1S(=O)(=O)Nc1cccc2c1O[C@@H](CN(C)Cc1ccc3c(c1)OCO3)[C@@H](C)CN([C@@H](C)CO)C2=O", "cytotoxicity call": "inactive"}, {"smiles": "C[C@H]1CN([C@@H](C)CO)C(=O)c2cccc(NC(=O)c3ccncc3)c2O[C@H]1CN(C)C(=O)Nc1ccc2c(c1)OCO2", "cytotoxicity call": "inactive"}, {"smiles": "CCOC(=O)c1c(CN2CCN(c3ccccc3)CC2)n(-c2ccccc2)c2cc(Br)c(OC)cc12", "cytotoxicity call": "inactive"}, {"smiles": "O=C(C1=C[C@H](c2ccc(C(F)(F)F)cc2)C[C@H](OCc2ccc(CO)cc2)O1)N1CCN(Cc2ccc3c(c2)OCO3)CC1", "cytotoxicity call": "inactive"}, {"smiles": "COc1ccc(NC(=O)Nc2cccc3c2O[C@@H](CN(C)Cc2ccc(Cl)c(Cl)c2)[C@H](C)CN([C@H](C)CO)C3=O)cc1", "cytotoxicity call": "inactive"}, {"smiles": "C[C@@H]1CN([C@H](C)CO)C(=O)Cc2cc(NC(=O)Cc3ccccc3)ccc2O[C@H]1CN(C)Cc1ccc(C(F)(F)F)cc1", "cytotoxicity call": "inactive"}, {"smiles": "Cc1ccc(S(=O)(=O)Nc2ccc3c(c2)C(=O)N([C@H](C)CO)C[C@H](C)[C@@H](CN(C)C(=O)NC(C)C)O3)cc1", "cytotoxicity call": "inactive"}, {"smiles": "C[C@@H]1CN([C@@H](C)CO)C(=O)c2cc(NC(=O)Cc3cn(C)c4ccccc34)ccc2O[C@H]1CN(C)Cc1ccc(C(=O)Nc2ccccc2N)cc1", "cytotoxicity call": "inactive"}, {"smiles": "Cc1ccc(S(=O)(=O)Nc2ccc3c(c2)C(=O)N([C@@H](C)CO)C[C@@H](C)[C@H](CN(C)Cc2ccc(C(F)(F)F)cc2)OCCCC[C@H](C)O3)cc1", "cytotoxicity call": "inactive"}, {"smiles": "N#CC1(C#N)[C@H](c2ccccc2)[C@@H]1C(N)=O", "cytotoxicity call": "inactive"}, {"smiles": "C[C@@H]1CN([C@H](C)CO)C(=O)c2cc(NC(=O)Nc3ccccc3)ccc2O[C@@H](C)CCCCO[C@H]1CN(C)Cc1ccncc1", "cytotoxicity call": "inactive"}, {"smiles": "Cc1ccc(S(=O)(=O)N2C[C@@H](O)COC[C@H]3O[C@H](CC(=O)NCc4cccc(C(F)(F)F)c4)CC[C@@H]32)cc1", "cytotoxicity call": "inactive"}, {"smiles": "NC(=O)CSc1ccccn1", "cytotoxicity call": "inactive"}, {"smiles": "Cc1ccc(S(=O)(=O)Nc2ccc3c(c2)C(=O)N([C@@H](C)CO)C[C@@H](C)[C@@H](CN(C)S(=O)(=O)c2ccc(C)cc2)OCCCC[C@H](C)O3)cc1", "cytotoxicity call": "inactive"}, {"smiles": "C[C@@H]1CN([C@@H](C)CO)C(=O)c2cc(NC(=O)Nc3cccc4ccccc34)ccc2O[C@@H](C)CCCCO[C@@H]1CN(C)Cc1ccc2c(c1)OCO2", "cytotoxicity call": "inactive"}]}]}
